Screening results (PubChem)
HEK293 tox: kills HEK 293 cells; HEK 293 viability, ATP luminescence (CellTiter-Glo), 48-72 h; Potency, µM (highest dose often 115 µM), for inactives: at the top dose activity change, negative = cytotoxicity, most hits filed as inhibitors; 94,000 compounds, 6.6% hits; also: nearly all actives have a fitted effect of over 60% in size
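HEK 293 cells seeded at 250 cells/well were exposed to compound for 48 or 72 hr at 37 degree Celsius. Viability taken as ATP content by CellTiter-Glo luminescence.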
NPR1 antag: human Npr1 receptor antagonism; P16066; HEK293 hNpr1 GloSensor cGMP, ANP-stimulated luminescence; Potency, µM (highest dose often 46.3 µM), for inactives: top-dose activity change, negative = inhibition, hits mostly inhibitors; 76,000 compounds, 1.6% hits; calls by dose curve; also: nearly all actives have a fitted effect of over 60% in size
Target sequence (P16066 whole entry, looked up): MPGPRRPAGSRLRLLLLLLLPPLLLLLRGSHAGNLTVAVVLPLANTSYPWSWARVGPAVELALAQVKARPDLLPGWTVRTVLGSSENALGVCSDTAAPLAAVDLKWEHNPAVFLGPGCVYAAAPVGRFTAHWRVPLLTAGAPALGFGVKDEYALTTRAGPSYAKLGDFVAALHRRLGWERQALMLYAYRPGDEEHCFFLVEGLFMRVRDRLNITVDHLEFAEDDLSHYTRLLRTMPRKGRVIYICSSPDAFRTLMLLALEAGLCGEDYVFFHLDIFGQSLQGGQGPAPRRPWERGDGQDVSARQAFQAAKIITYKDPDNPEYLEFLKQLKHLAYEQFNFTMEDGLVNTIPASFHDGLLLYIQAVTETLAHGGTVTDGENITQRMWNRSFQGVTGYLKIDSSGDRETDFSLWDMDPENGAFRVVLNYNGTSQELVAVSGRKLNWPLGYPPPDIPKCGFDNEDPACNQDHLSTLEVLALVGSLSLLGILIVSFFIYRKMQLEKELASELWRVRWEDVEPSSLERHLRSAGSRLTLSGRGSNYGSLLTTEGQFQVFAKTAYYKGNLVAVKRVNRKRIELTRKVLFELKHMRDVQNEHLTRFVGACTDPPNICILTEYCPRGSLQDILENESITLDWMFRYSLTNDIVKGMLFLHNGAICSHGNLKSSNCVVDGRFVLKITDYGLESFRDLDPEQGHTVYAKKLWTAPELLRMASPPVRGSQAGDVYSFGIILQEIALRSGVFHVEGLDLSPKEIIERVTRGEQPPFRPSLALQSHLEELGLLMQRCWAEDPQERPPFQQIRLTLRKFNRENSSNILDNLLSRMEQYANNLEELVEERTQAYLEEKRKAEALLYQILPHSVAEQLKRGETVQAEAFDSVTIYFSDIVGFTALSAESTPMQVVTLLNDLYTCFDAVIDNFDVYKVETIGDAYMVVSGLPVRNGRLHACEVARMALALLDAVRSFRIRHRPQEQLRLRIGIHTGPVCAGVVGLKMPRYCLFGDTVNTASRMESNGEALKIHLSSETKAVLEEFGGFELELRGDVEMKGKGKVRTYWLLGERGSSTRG
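HEK293 cells stably expressing human Npr1 and cGMP GloSensor pGS-40F, loaded 2 h with 2% GloSensor reagent, given compound 30 min at room temperature. Luminescence read before and 20 min after 0.1 nM hNppA.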
FLuc inh: Photinus pyralis luciferase inhibition. AID 1347043. purified P. pyralis luciferase, luminescence, biochemical. Potency, µM (top dose mostly 115 µM), hits mostly inhibitors. 76,000 compounds, 2.5% hits. P08659; also: nearly all actives have a fitted effect of over 65% in size
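Luminescence read by CCD imager after adding enzyme (10nM final) to wells holding compound, titrated in qHTS. Substrates 10uM each D-luciferin and ATP; buffer 50mM Tris acetate pH 7.5, 10mM Mg acetate, Tween-20, BSA.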
3T3 cytotox: NIH 3T3 cell cytotoxicity; NIH 3T3 viability, CellTiter-Glo ATP luminescence, 48-72 h; Potency, µM (highest dose often 96.7 µM), for the others: top-dose activity change, negative = cytotoxicity, hits mostly inhibitors; 94,000 compounds, 4.3% hits; also: nearly all actives have a fitted effect of over 55% in size
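Mouse fibroblast NIH 3T3 cells, 400 per well, received compound via pintool and were incubated for 48 or 72 hr prior to CellTiter-Glo ATP luminescence measurement.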
GPT2 inh: inhibitors of human GPT2 alanine aminotransferase. Potency, µM (doses to about 57.7 µM), inactives show top-dose activity change, negative = inhibition, usual class: inhibitors. 100,000 compounds, 0.25% hits. Recombinant GPT2, coupled pyruvate oxidase/HRP Amplex Red fluorescence. Q8TD30. AID 1671188; also: nearly all actives have a fitted effect of over 60% in size
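Fluorescence of coupled pyruvate oxidase/HRP/Amplex Red system (50uM Amplex, 30 min, dark) reports pyruvate formed by GPT2. Enzyme reaction: 10ng/uL GPT2, 2mM L-alanine, 250uM a-KG, 30 min room temperature, pH 7.5; 50uM AOA control.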
Starred values were filed as active, the others as inactive; i = inactive; ? = inconclusive; · = not tested or not shown; ! = not confirmed by another sample; [ ] = remark or other dose. A selection: hits, their analogues and other compounds. The true share with any hit is near 10%. Unless noted, calls follow the shape of the dose curve; as a rule, active = well fitted curve in the direction sought with a large enough effect; inconclusive = small, poorly fitted or top-dose-only effect, or another doubt; inactive = no such curve, though single readings can be large; an effect the other way counts as inactive or inconclusive. % is scaled to controls: 0 for no effect and ±100 for the full control effect; potency is read from the fitted curve at half-maximal effect.

SMILES | HEK293 tox | NPR1 antag | FLuc inh | 3T3 cytotox | GPT2 inh
O=C(NC1CCCC1)c1cc(-c2cccc(C(F)(F)F)c2)c2cccn2n1 | 40µM* | · | · | ? | i
Cc1ccccc1-c1nc(Cn2ccnc2C(C)C)c(C)o1 | 28µM* | ? | i | ? | 1%
O=C(C=Cc1cccnc1)NCCCCC1CCN(C(=O)c2ccccc2)CC1 | · | · | · | · | i
CNC(=O)NCCc1ncc(C)n1C1CCCCCC1 | 2% | 4% | i | -3% | i
CN(Cc1ccccc1C(F)(F)F)C(=O)c1cccc(Cl)c1 | 89µM* | 0%[70.6 µM] | i | ? | i
COc1ccc2nc(C[C@@H]3C[C@@H](C(C)C)[C@H](CNC4CCCCC4)C=C3C)[nH]c2c1 | 28µM* | -12%[70.6 µM] | i | 22µM* | i
COCc1cccc(-c2n[nH]c3c2CC(=O)N(Cc2ccc(OC)cc2)C3)c1 | ? | -22%[70.6 µM] | i | 25µM* | 3%[88.5 µM]
COc1ccccc1C(=O)N1CCC2(CC1)COc1ccccc1[S+](=O)([O-])N2 | 0% | · | · | -18% | -6%
COC(=O)[C@H](Cc1ccccc1)NC1CCN(c2cccc(NC(=O)CC3CCCC3)c2)CC1 | 40µM* | ? | i | ? | i
CN(C)Cc1ccc(-c2cc3c(ccn3C)c(C(=O)NCc3cccnc3)n2)cc1 | ? | 4%[70.6 µM] | i | ? | 2%[88.5 µM]
Cc1cc(=O)n(CC(=O)N2CCCC(C)(Cc3ccc4c(c3)OCO4)C2)nc1C (centres undefined) | ? | 2% | i | -30% | -15%
CNC(=O)c1cccc(-c2cnc3[nH]cc(CC(=O)NCc4cccs4)c3c2)c1 | ? | -14%[70.6 µM] | i | 89µM* | -7%[88.5 µM]
CCc1cccc(C)c1NC(=O)Cn1c(=O)n(-c2ccc(F)cc2)c(=O)c2c1cc(C)n2C | -28% | -5% | i | -18% | -7%
CNC(=O)[C@@H]1C[C@@H](O)CN1C1CCN(C(=O)c2ccccc2)CC1 | i | 1% | i | i | i
O=C1NCCCCCN(C(=O)NC2CCCCC2)[C@@H]2C[C@@H](C(=O)N3CCc4ccccc4C3)C[C@H]12 | ? | 0% | i | -15% | -1%
COCC(=O)N1CCC2(CC1)CC(Cc1nc(-c3cccnc3)no1)CCO2 (centres undefined) | -1% | 4% | i | -6% | 0%
CN1CCC2(C1)CN(CC1CCOCC1)c1ccc(C(=O)NCCOc3ccccc3)cc12 (centres undefined) | ? | -1% | i | 32µM* | i
O=C(NCCC1CCN(C(=O)Nc2cc(F)cc(F)c2)CC1)c1ccccc1 | ? | -4% | 28µM* | -26% | i
Cc1ccccc1-n1nc(C)c([C@H]2C=C[C@@H](OC(=O)N[C@H](C)c3ccccc3)C2)c1C | ? | -18%[70.6 µM] | i | ? | 0%[88.5 µM]
COc1ccc(CN2C(=O)[C@@H]3C[C@@H](CN3C(C)C)Oc3ccccc32)cc1 | i | -2%[70.6 µM] | i | i | -21%[88.5 µM]
O=C1COc2ccc(-c3cc(F)cc(F)c3)nc2CN1Cc1ccccc1F | 89µM* | 1%[70.6 µM] | i | ? | -20%[88.5 µM]
CC(C)CC1NC(=O)C(C)NC(=O)C(CC(C)C)OC(=O)CCCNC1=O (centres undefined) | · | · | · | · | 5%[27.3 µM]
NC(=O)[C@@H](Cc1c[nH]c2ccccc12)NC(=O)[C@@]1(O)C[C@@H](O)[C@H](O)[C@@H](NC(=O)c2ccc(F)c(Cl)c2)C1 | i | 0% | i | 1% | -5%
Cc1nn2c(c1-c1ccccc1[S+](C)(=O)[O-])N(C(=O)c1ccccc1)CCC2 | -17%[172 µM] | 0%[70.6 µM] | i | ? | 2%[88.5 µM]
O=C(COc1ccc(F)cc1)N1CCCC(c2nc(C3CCOCC3)no2)C1 (centres undefined) | 4% | 5% | i | 1% | -1%
SMILES | HEK293 tox | NPR1 antag | FLuc inh | 3T3 cytotox | GPT2 inh
O=C(C1CC1)N1CCOc2ccc(CN3CCc4ccccc4C3)cc2C1 | 40µM* | ? | i | -17% | i
CCOC(=O)C1CCCN(C(=O)CC(c2ccc3c(c2)OCO3)c2cn(CC)c3ccccc23)C1 (centres undefined) | ? | -15% | i | 40µM* | ?
COc1ccccc1-c1ccc(C(=O)N2CCC(C(=O)NCCc3ccc(Cl)cc3)CC2)cc1 | ? | · | · | 32µM* | -8%
CCCN(CC1CCOC1)C(=O)Nc1ccc(OCC)cc1 (centres undefined) | 8% | -1% | i | i | i
CC(C)c1noc(C2CCCN(Cc3cn(C(C)C)c4ccccc34)CCC(=O)NCC2)n1 (centres undefined) | 40µM* | -7% | i | ? | i
COc1cccc(CN2C(=O)OC3(CCN(Cc4c[nH]c5ccccc45)CC3)C2(C)c2cccnc2)c1 (centres undefined) | ? | -1% | i | 32µM* | -6%
Cc1ccc(Cn2cc(-c3ccncc3)cc2C(=O)N2CCN(C)CC2)cc1 | -31% | -1% | i | ? | i
CC1=C[C@@H](CNCc2ccccn2)[C@H](C(C)C)C[C@H]1Cc1nnc(-c2ccc(N(C)C)cc2)o1 | 11µM* | -28% | i | ? | i
Cc1cc(=O)n(CC(=O)Nc2ccc(C)c(Cl)c2)c(N2CCC(C)CC2)n1 | 32µM* | ? | i | ? | i
O=C(NCc1cccc(Cl)c1)C1CCN(C(=O)c2ncn3c2COC(c2ccc(F)cc2)C3)CC1 (centres undefined) | 14% | 3% | 25µM* | 1% | ?
CC(C)CC(=O)N1CCOCC12CCN(Cc1ccc(C(C)C)cc1)CC2 | 100µM* | 2%[70.6 µM] | i | 71µM* | 1%[88.5 µM]
O=C(Nc1cnc(-c2cccc(Cl)c2)nc1)c1ccsc1 | -14% | -17% | ? | -26% | i
Cc1nc(CN2C[C@H](C(=O)Nc3ccc(F)cc3)C[C@@H]2c2ccc(F)cc2)cs1 | 100µM* | -1%[70.6 µM] | i | 100µM* | -5%[88.5 µM]
COc1ccccc1-c1ccc(C(=O)N2CCC(NC(=O)Cc3cccc(Cl)c3)CC2)cc1 | 16µM*! | · | · | 16µM* | 4%
Cc1noc(C)c1[S+](=O)([O-])N1CCCC2(COc3ccccc3C(=O)N2)C1 (centres undefined) | 22µM* | ? | i | 35µM* | i
CCc1nc2c(c(-c3ccc(Cl)cc3)n1)CN(Cc1ccc(C)cc1)CC2 | ? | -1% | i | 25µM* | i
CCC(=O)Nc1cccc(-c2nnc3n2CCCC3)c1 | 5% | 0% | i | i | -8%
O=C([C@@H]1C[C@H](c2ccc(F)cc2)N(Cc2ccccc2Cl)C1)N1CC(O)C1 | 71µM* | -13%[70.6 µM] | i | 89µM* | -8%[88.5 µM]
Cc1ccc(-c2cc(C(=O)NCCc3ccc(Cl)cc3)c3cnn(C)c3n2)c(C)c1 | ? | · | · | ? | 5%
COc1ccc(CN2C=C(C(=O)OCc3noc(CC4CCCCC4)n3)C(C)=NS2(=O)=O)cc1 | ? | ? | i | -25% | i
CCn1cc(-c2ccc(OC)cc2)cc1C(=O)NC(C)c1cccnc1 (centres undefined) | ? | -16% | i | -28% | i
Fc1ccc(CN2Cc3[nH]cnc3C[C@H]2c2nc(-c3ccc(F)c(Cl)c3)no2)cc1 | ? | -25%[70.6 µM] | ? | 89µM* | -8%[88.5 µM]
CC(Oc1ccccc1)C(=O)N1CCCN(c2cc(-c3ccc(Cl)cc3)[nH]n2)CC1 (centres undefined) | 40µM* | ? | i | ? | -16%
COc1ccc2c(c1)nc1n2[C@@H](CNCc2ccc3c(c2)OCO3)COC1 | 56µM* | ? | i | ? | -38%[88.5 µM]
